{"source": "paper PMC4336329", "about": "(PLoS ONE, 2015)", "note": "The campaign covered roughly 310,000 compounds. About 14,000 (4.5%) showed an effect of 50% or more. Effects have a minus sign here. For the sample, strong results were picked, then their nearest neighbours and some compounds at random.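 Note: peak tail current of the secondary pulse compared with the same well before compound.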", "data": [{"target": "human ether-à-go-go-related gene (hERG) potassium channel (human, UniProt Q12809)", "sequence (Q12809 whole entry, looked up)": "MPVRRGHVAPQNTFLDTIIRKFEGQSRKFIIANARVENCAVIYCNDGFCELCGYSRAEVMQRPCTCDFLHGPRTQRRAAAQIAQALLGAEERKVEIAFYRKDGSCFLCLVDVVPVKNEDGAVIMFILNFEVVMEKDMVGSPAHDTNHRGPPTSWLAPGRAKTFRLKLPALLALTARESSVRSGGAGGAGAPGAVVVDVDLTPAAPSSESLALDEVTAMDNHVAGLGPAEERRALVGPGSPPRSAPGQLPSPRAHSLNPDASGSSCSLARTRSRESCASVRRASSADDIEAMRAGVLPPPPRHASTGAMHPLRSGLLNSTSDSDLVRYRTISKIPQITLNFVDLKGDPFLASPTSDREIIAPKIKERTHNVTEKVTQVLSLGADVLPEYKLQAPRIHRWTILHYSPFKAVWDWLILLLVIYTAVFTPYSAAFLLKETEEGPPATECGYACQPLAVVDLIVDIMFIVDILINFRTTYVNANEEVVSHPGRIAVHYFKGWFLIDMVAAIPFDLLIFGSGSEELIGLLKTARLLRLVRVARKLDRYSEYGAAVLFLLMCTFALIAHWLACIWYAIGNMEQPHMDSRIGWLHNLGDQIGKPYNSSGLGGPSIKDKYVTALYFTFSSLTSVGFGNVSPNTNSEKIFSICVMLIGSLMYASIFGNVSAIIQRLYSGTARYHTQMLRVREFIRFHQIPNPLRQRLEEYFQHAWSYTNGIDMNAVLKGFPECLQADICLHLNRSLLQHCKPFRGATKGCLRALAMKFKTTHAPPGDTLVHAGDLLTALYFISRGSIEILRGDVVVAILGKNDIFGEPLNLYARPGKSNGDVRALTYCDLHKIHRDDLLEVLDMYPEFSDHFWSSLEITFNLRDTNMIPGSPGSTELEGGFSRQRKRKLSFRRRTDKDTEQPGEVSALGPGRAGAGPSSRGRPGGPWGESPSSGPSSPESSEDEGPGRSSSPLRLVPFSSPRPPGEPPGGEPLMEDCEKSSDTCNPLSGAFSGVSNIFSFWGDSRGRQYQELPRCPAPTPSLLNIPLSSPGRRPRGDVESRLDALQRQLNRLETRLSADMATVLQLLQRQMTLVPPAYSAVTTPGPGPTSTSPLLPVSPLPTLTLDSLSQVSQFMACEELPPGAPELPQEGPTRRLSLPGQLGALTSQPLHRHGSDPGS", "experiment": "primary screen, population patch clamp on CHO cells stably expressing hERG; higher = less effect of the substance", "units": {"hERG current change (%, negative = inhibition) at 10uM": "%"}, "values": [{"smiles": "Cc1c(NC(=O)CN2CCN(c3ccc([N+](=O)[O-])cc3)CC2)c(=O)n(-c2ccccc2)n1C", "hERG current change (%, negative = inhibition) at 10uM": -50.1}, {"smiles": "Cc1cc(C)cc(C(=O)NC(CC(N)=O)c2ccc(NCCN3CCCC3)c([N+](=O)[O-])c2)c1", "note": "(stereo not shown)", "hERG current change (%, negative = inhibition) at 10uM": 10.5}, {"smiles": "CCCCN(CCCC)CC(O)COc1ccc(Br)cc1", "note": "(stereo not shown)", "hERG current change (%, negative = inhibition) at 10uM": -74.4}, {"smiles": "O=C(c1ccoc1)N1CCCC(N2CCN(c3ccc(F)cc3)CC2)C1", "note": "(stereo not shown)", "hERG current change (%, negative = inhibition) at 10uM": -48.1}, {"smiles": "CCN1CCN(Cc2nc3cc(NC(=O)COc4ccc([N+](=O)[O-])cc4)ccc3n2C)CC1", "hERG current change (%, negative = inhibition) at 10uM": -18.7}, {"smiles": "COCCN(CC1CCCN(C2Cc3ccccc3C2)C1)C(=O)CCC(C)=O", "note": "(stereo not shown)", "hERG current change (%, negative = inhibition) at 10uM": -6.4}, {"smiles": "CC(=O)c1ccc(N2CCN(C(=O)C3CCCN3S(=O)(=O)c3cccc4nsnc34)CC2)cc1", "note": "(stereo not shown)", "hERG current change (%, negative = inhibition) at 10uM": -1.72}, {"smiles": "CC(C)NC(=O)COC(=O)CNC(=O)c1cc(Cl)cc([N+](=O)[O-])c1", "hERG current change (%, negative = inhibition) at 10uM": -0.0659}, {"smiles": "C=CCc1ccc(OCC(O)CN2CCN(c3ccccc3)CC2)c(OC)c1.Cl", "note": "(stereo not shown)", "hERG current change (%, negative = inhibition) at 10uM": -70.3}, {"smiles": "Cc1ccnc(NC(=O)c2cc3ccccc3oc2=O)c1", "hERG current change (%, negative = inhibition) at 10uM": 8.47}, {"smiles": "COc1ccc(OC)c(N2CC(O)(c3ccccc3)[N+]3=C2SCCC3)c1.[Br-]", "note": "(stereo not shown)", "hERG current change (%, negative = inhibition) at 10uM": -72.6}, {"smiles": "O=C(Nc1cccnc1Cl)C1CCCN(c2ncnc3c2nc2n3CCCCC2)C1", "note": "(stereo not shown)", "hERG current change (%, negative = inhibition) at 10uM": -42}, {"smiles": "COc1ccc(OCC(=O)Nc2ccc3c(c2)nc(CCn2ccccc2=O)n3C)cc1", "hERG current change (%, negative = inhibition) at 10uM": -10.8}, {"smiles": "Cc1ccc(C2=NN(C(=O)c3cccs3)C(c3ccccc3O)C2)cc1", "note": "(stereo not shown)", "hERG current change (%, negative = inhibition) at 10uM": 34}, {"smiles": "COc1cccc(-c2nn(-c3ccccc3)cc2CN(C)C(C)c2ccncn2)c1", "note": "(stereo not shown)", "hERG current change (%, negative = inhibition) at 10uM": -15.6}, {"smiles": "N=c1c(S(=O)(=O)c2ccc(Br)cc2)cc2c(=O)n3ccccc3nc2n1C1CCCC1", "hERG current change (%, negative = inhibition) at 10uM": 9.15}, {"smiles": "COc1ccc(C(=O)NC2CCc3ccccc32)cc1OC1CCN(C(C)=O)CC1", "note": "(stereo not shown)", "hERG current change (%, negative = inhibition) at 10uM": -0.012}, {"smiles": "COc1cccc(OCc2nnc(SC)n2C)c1", "hERG current change (%, negative = inhibition) at 10uM": -7.06}, {"smiles": "Cc1nnc(SCC(=O)NCc2cccs2)n1-c1ccccc1", "hERG current change (%, negative = inhibition) at 10uM": 1.68}, {"smiles": "CC(Sc1nnc(-c2cccs2)n1-c1ccccc1)C(=O)NCc1ccco1", "note": "(stereo not shown)", "hERG current change (%, negative = inhibition) at 10uM": -79.4}, {"smiles": "Cc1ccc(CN2CCN(Cc3cn(C)nc3-c3ccccc3)CC2CCO)o1", "note": "(stereo not shown)", "hERG current change (%, negative = inhibition) at 10uM": 1.84}, {"smiles": "Cc1ccc(C)c(OCC(O)CN2CCC(C)CC2)c1C", "note": "(stereo not shown)", "hERG current change (%, negative = inhibition) at 10uM": -33.6}, {"smiles": "O=C(NCCN1CCOCC1)c1cccc(Br)c1", "hERG current change (%, negative = inhibition) at 10uM": -3.21}, {"smiles": "Cc1ccc(SCC(=O)c2cc(C)c(O)c(C)c2)cc1", "hERG current change (%, negative = inhibition) at 10uM": -3.19}, {"smiles": "c1ccc(Cn2cc(-c3ccccc3)cn2)cc1", "hERG current change (%, negative = inhibition) at 10uM": -2.61}, {"smiles": "CCN1CCN(Cc2ccc(NC(=O)c3cc(NC(=O)C(=O)c4c[nH]c5ccccc45)cc(OC)c3)cc2C(F)(F)F)CC1", "hERG current change (%, negative = inhibition) at 10uM": 8.1}, {"smiles": "CN(Cc1nc2ccc(F)cc2[nH]1)Cc1c(C(=O)N(C)C)nc2ccc(Cl)cn12", "hERG current change (%, negative = inhibition) at 10uM": -43.3}, {"smiles": "CCn1ccnc1CN(C)Cc1cn(C)nc1-c1ccccc1F", "hERG current change (%, negative = inhibition) at 10uM": 13.2}, {"smiles": "CC(CCc1ccc(O)cc1)NCc1ccc(Cl)cc1Cl", "note": "(stereo not shown)", "hERG current change (%, negative = inhibition) at 10uM": -63.8}, {"smiles": "CC1CCCC(C)N1c1ccc(S(=O)(=O)N2CCOCC2)cc1Cl", "note": "(stereo not shown)", "hERG current change (%, negative = inhibition) at 10uM": 11.5}, {"smiles": "COc1ccccc1C(=O)C1CCCN(C(=O)Nc2ccccc2F)C1", "note": "(stereo not shown)", "hERG current change (%, negative = inhibition) at 10uM": 37.3}, {"smiles": "COc1ccc(N(CC(=O)N/N=C/c2cccnc2)S(=O)(=O)c2ccccc2)c(OC)c1", "hERG current change (%, negative = inhibition) at 10uM": -40.6}, {"smiles": "O=C(Nc1ccccc1N1CCN(C(=O)c2ccc(Cl)cc2)CC1)c1cccnc1", "hERG current change (%, negative = inhibition) at 10uM": -73.2}, {"smiles": "CCCCOC(=O)c1nc(Cl)c(Cl)c(N)c1Cl", "hERG current change (%, negative = inhibition) at 10uM": -0.0656}, {"smiles": "Cc1nc2ccccc2n1C1CCN(CC(=O)NCc2ccc(F)cc2)CC1", "hERG current change (%, negative = inhibition) at 10uM": -58}, {"smiles": "CCc1ccc(NC(=O)COC(=O)CCCC2=NS(=O)(=O)c3ccccc3N2)cc1", "hERG current change (%, negative = inhibition) at 10uM": -1.3}, {"smiles": "COc1ccc(-c2c[n+]3c(n2-c2ccccc2)SCC3)cc1.[Br-]", "hERG current change (%, negative = inhibition) at 10uM": -45.7}, {"smiles": "CCOc1ccc(Br)cc1C(=O)N/N=C/c1cccnc1", "hERG current change (%, negative = inhibition) at 10uM": 1.64}, {"smiles": "CCC1(C)Cc2ccccc2-c2c1c(=O)n(-c1ccc(C)cc1)c1nnnn21", "note": "(stereo not shown)", "hERG current change (%, negative = inhibition) at 10uM": 2.8}, {"smiles": "O=C1S/C(=C\\c2ccc(Cl)cc2)C(=O)N1CCn1cnnn1", "hERG current change (%, negative = inhibition) at 10uM": -0.978}, {"smiles": "Fc1cccc(Cl)c1Cn1ncc2ccccc21", "hERG current change (%, negative = inhibition) at 10uM": -7.36}, {"smiles": "CCCOC(=O)c1ccc(NC(=O)C(=O)NCCN(CC)CC)cc1", "hERG current change (%, negative = inhibition) at 10uM": -52.1}, {"smiles": "O=C(c1ccncc1)N(Cc1ccco1)Cc1cc2ccccc2[nH]c1=O", "hERG current change (%, negative = inhibition) at 10uM": -43.5}, {"smiles": "CCOC(=O)CN1C(=O)/C(=C/c2c(F)cccc2Cl)Oc2ccccc21", "hERG current change (%, negative = inhibition) at 10uM": 9.08}, {"smiles": "CCC1Oc2ccccc2N(CC(=O)NCCCN2CCOCC2)C1=O", "note": "(stereo not shown)", "hERG current change (%, negative = inhibition) at 10uM": -4.71}, {"smiles": "O=C(CCC(=O)N1CCOc2ccccc21)NCCCN1CCN(Cc2ccccc2)CC1", "hERG current change (%, negative = inhibition) at 10uM": -79.8}, {"smiles": "CCOc1ccc(CC(=O)Nc2cccc(-c3ccc4nnc(C)n4n3)c2)cc1", "hERG current change (%, negative = inhibition) at 10uM": -51.1}, {"smiles": "C=CCNC(=S)N/N=C(\\C)c1ccc(-n2ccnc2)cc1", "hERG current change (%, negative = inhibition) at 10uM": -43}, {"smiles": "CC(=O)c1ccc(N2CCN(CC(=O)Nc3ccccc3C(=O)NC3CC3)CC2)c(F)c1", "hERG current change (%, negative = inhibition) at 10uM": -27.9}, {"smiles": "CN(CC(=O)O/N=C(\\N)c1cccc([N+](=O)[O-])c1)S(=O)(=O)c1ccccc1", "hERG current change (%, negative = inhibition) at 10uM": -24.4}, {"smiles": "Cc1ccc(-c2nn(C)c(=O)c3ccccc23)cc1S(=O)(=O)NCCN(C)C", "hERG current change (%, negative = inhibition) at 10uM": 4.35}, {"smiles": "O=C1c2oc3ccccc3c(=O)c2C(c2ccccn2)N1Cc1ccccc1", "note": "(stereo not shown)", "hERG current change (%, negative = inhibition) at 10uM": 5.53}, {"smiles": "CC(C)N1CCC(N2CCN(C3CCCCC3)CC2CCO)CC1", "note": "(stereo not shown)", "hERG current change (%, negative = inhibition) at 10uM": 18.9}, {"smiles": "COc1ccc(N2CCC(CNC(=O)Nc3ccc(C)c(C)c3)C2)cc1", "note": "(stereo not shown)", "hERG current change (%, negative = inhibition) at 10uM": 11.4}, {"smiles": "CC(=O)OCN(C#N)c1nc(N(C)C)nc(N(C)C)n1", "hERG current change (%, negative = inhibition) at 10uM": 5.8}]}]}
